{"source": "PubChem BioAssay AID2058", "about": "(Sanford-Burnham Center for Chemical Genomics, 2009)", "note": "Screen size: about 290,000 compounds; about 150 (0.052%) were called active. Only a selection was taken, and actives are over-represented in it overall. Entries with a potency or affinity are not part of this list. Values without a mark were called inactive.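 How the source made its calls: active means inhibition of at least 50% with at least 30 cells and total cytoplasm GFP at most 10,000,000; inconclusive means under 30 cells or total GFP of 10,000,000 plus; inactive means the rest.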", "data": [{"biological_target": "G-protein coupled receptor 35 (Homo sapiens) (UniProt Q9HC97)", "sequence (Q9HC97 whole entry, looked up)": "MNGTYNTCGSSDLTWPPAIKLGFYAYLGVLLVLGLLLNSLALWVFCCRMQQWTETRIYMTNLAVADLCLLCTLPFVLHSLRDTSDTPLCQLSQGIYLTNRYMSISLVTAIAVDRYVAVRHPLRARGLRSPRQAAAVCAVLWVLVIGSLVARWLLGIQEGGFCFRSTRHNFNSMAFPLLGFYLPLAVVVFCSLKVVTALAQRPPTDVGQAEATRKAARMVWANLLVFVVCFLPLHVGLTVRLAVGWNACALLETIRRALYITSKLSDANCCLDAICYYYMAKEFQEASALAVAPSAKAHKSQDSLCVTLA", "assay": "GPR35 antagonists blocking zaprinast-driven arrestin recruitment, primary screen, imaging, U2OS, beta-arrestin-GFP, zaprinast agonist (AID 2058)", "conditions": "U2OS GPR35 beta-arrestin-GFP translocation imaging, zaprinast antagonism; at 10 µM; active compounds read high", "values": [{"smiles": "Cc1ccc(C(=O)N(CC(=O)NC2CCCC2)c2ccccc2C)s1", "inhibition": "4.4%"}, {"smiles": "CC(=O)N1C=Cc2c(c(C)c3c([nH]c4ccccc43)c2C)C1", "inhibition": "71.5% (active)"}, {"smiles": "CSc1nc(Cl)c(C#N)c(-c2ccc(C)cc2)n1", "inhibition": "61.8% (active)"}, {"smiles": "Fc1cccc(Cl)c1CSc1ccc(-c2cccnc2)nn1", "inhibition": "5.4%"}, {"smiles": "Cc1ccc2[nH]cc(/C=C/c3cc[n+](C)cc3)c2c1", "inhibition": "29.2%"}, {"smiles": "CC1Cc2ccccc2N1C(=O)CSc1nc(-c2ccccc2)cs1", "note": "(configuration not stated)", "inhibition": "-14.5%"}, {"smiles": "COc1cc(CN2CCCC(C)C2)ccc1OCc1ccccc1", "note": "(configuration not stated)", "inhibition": "9.5%"}, {"smiles": "O=C(CCCN1C(=O)/C(=C/c2ccccc2)SC1=S)Nc1cccc(O)c1", "inhibition": "-8.3%"}, {"smiles": "COC(=O)C1CN(S(=O)(=O)c2cc(OC)ccc2OC)CCS1", "note": "(configuration not stated)", "inhibition": "-8.4%"}, {"smiles": "COC(=O)c1cc(NC(=O)c2cccc(Cl)c2)c(=O)oc1/C=C/Nc1cc(C)cc(C)c1", "inhibition": "93.3% (active)"}, {"smiles": "CCOc1ccc(CN2CCN(Cc3cccc4nonc34)CC2CCO)cc1", "note": "(configuration not stated)", "inhibition": "97.5% (active)"}, {"smiles": "COc1ccc(S(=O)(=O)N2CCOC2CNC(=O)C(=O)NCCc2c[nH]c3ccccc23)cc1", "note": "(configuration not stated)", "inhibition": "4.5%"}, {"smiles": "O=[N+]([O-])c1c(Nc2cccc(O)c2)cc(Cl)c2nonc12", "inhibition": "35%"}, {"smiles": "COc1ccc(/C=C2\\SC(=S)N(CCC(=O)N3CCCCC3)C2=O)cc1", "inhibition": "1.2%"}, {"smiles": "COc1ccc(CC(=O)OCC(=O)NC(=O)NC2CCCCC2)cc1", "inhibition": "6.4%"}, {"smiles": "Cn1c(=O)[nH]c(=O)c2c1nc(Sc1nc3ccccc3s1)n2Cc1ccccc1", "inhibition": "13.4%"}, {"smiles": "CC(=O)c1cccc(OCc2cc(C(=O)N3C[C@@H](C)O[C@@H](C)C3)no2)c1", "inhibition": "4.5%"}, {"smiles": "Cc1nc(CC(=O)O)c(-c2ccccc2)s1", "inhibition": "-2.4%"}, {"smiles": "CCN(CC)S(=O)(=O)c1ccc(Cl)c(NC(=O)c2cc(Cl)ccc2Cl)c1", "inhibition": "7.1%"}, {"smiles": "CCOC(=O)CC1C(=O)NCCN1C1CCCC1", "note": "(configuration not stated)", "inhibition": "9.7%"}, {"smiles": "CC(=O)N(C1=C(O)c2ccccc2C(=O)C1=O)C1CCCCC1", "inhibition": "-5.2%"}, {"smiles": "CC1=C(C(=O)Nc2ccccc2C(=O)N2CCC(C)CC2)SCCO1", "inhibition": "-12.3%"}, {"smiles": "COC(=O)c1ccc(/C=C(\\C#N)C(=O)NC(C)c2ccccc2)cc1", "note": "(configuration not stated)", "inhibition": "-3.1%"}, {"smiles": "Cc1ccc(CCNC(=O)CCS(=O)(=O)c2ccc(Br)cc2)cc1", "inhibition": "3.1%"}, {"smiles": "CC1Sc2ccc(S(=O)(=O)CCC(=O)NCc3ccc(Cl)cc3)cc2NC1=O", "note": "(configuration not stated)", "inhibition": "7.8%"}, {"smiles": "O=C(CCN1C(=O)/C(=C/c2ccc3c(c2)OCO3)SC1=S)Nc1ccccc1", "inhibition": "15.7%"}, {"smiles": "CCc1ccc(/C=C2/SC(=S)N(CCC(=O)Nc3cccnc3)C2=O)cc1", "inhibition": "-11.4%"}, {"smiles": "O=C(CN1C(=O)S/C(=C/C=C/c2ccccc2)C1=O)Nc1ccc(C(=O)O)cc1", "inhibition": "-12.3%"}, {"smiles": "N#CC(C#N)=C1C=C2C=C(N3CCCCCC3)CCC2CC1", "note": "(configuration not stated)", "inhibition": "46%"}, {"smiles": "CC(=O)c1ccc(NC(=O)CCCN2C(=O)/C(=C/C(C)=C/c3ccccc3)SC2=S)cc1", "inhibition": "19.4%"}, {"smiles": "CCCOc1ccc([C@@H]2C3CN(C(=O)OCC)CC=C3C(C#N)=C(N)C2(C#N)C#N)cc1OC", "note": "(some centres not stated)", "inhibition": "16.5%"}, {"smiles": "CCC1(C)Cc2ccccc2-c2[nH][nH]c(=O)c21", "note": "(configuration not stated)", "inhibition": "-5.1%"}, {"smiles": "CC(=O)Nc1ccc(-c2nnc(SCc3ccccc3C#N)n2C)cc1", "inhibition": "-3.6%"}, {"smiles": "CCN1C=CC2=C(C#N)C(N)C(C#N)(C#N)C(c3ccccc3C(F)(F)F)C2C1", "note": "(configuration not stated)", "inhibition": "12.6%"}, {"smiles": "O=C(O)c1ccc(CSc2nc3ccc(NC(=O)c4ccccc4C(=O)O)cc3s2)cc1", "inhibition": "-3.4%"}, {"smiles": "O=S(=O)(Nc1cc2nc3ccccc3nc2n1Cc1ccccc1)c1ccc(Cl)cc1", "inhibition": "85.4% (active)"}, {"smiles": "CC(C)NC(=O)/C(C#N)=C\\c1ccc(N(C)C)o1", "inhibition": "50% (active)"}, {"smiles": "C[N+]1=C(/C=C/Nc2ccccc2Cl)C(C)(C)c2ccccc21", "inhibition": "6.8%"}, {"smiles": "CC(C)c1cc(=O)oc2c3c4c(cc12)CCCN4CCC3", "inhibition": "-1.4%"}, {"smiles": "CCCCc1nc(SCC(=O)Nc2cccc(Cl)c2)n[nH]1", "inhibition": "-17%"}, {"smiles": "Cc1cccc(N=Cc2[nH]c3ccc(Br)c(Cl)c3c2O)c1", "inhibition": "54% (active)"}, {"smiles": "CCc1c(C)sc(NC(=O)c2ccco2)c1C(=O)N1CCOCC1", "inhibition": "-15.5%"}, {"smiles": "CN1C=CC2=C(C#N)C(N)C(C#N)(C#N)[C@H](c3ccccc3)[C@H]2C1", "note": "(some centres not stated)", "inhibition": "38.1%"}, {"smiles": "CCN1CC=C2C(C#N)=C(N)C(C#N)(C#N)[C@H](c3cccc(OC)c3OC)[C@H]2C1", "inhibition": "100% (active)"}, {"smiles": "CC[n+]1ccccc1/C=C/c1ccc(N(C)C)cc1", "inhibition": "-10.4%"}, {"smiles": "COc1ccc(N2CCN(C(=O)C(=O)c3cn(CC(=O)N4CCCCCC4)c4ccccc34)CC2)cc1", "inhibition": "2.6%"}, {"smiles": "CCN(CC)c1ccc2c(C)c(Cl)c(=O)oc2c1", "inhibition": "8.4%"}, {"smiles": "CCOC(=O)N1CC=C2C(C#N)=C(N)C(C#N)(C#N)[C@H](c3ccsc3)[C@H]2C1", "inhibition": "7.2%"}, {"smiles": "CCC(=O)c1c[nH]c(C(=O)NCCc2ccccn2)c1", "inhibition": "-8%"}, {"smiles": "N#CC1=C(N)C(C#N)(C#N)[C@H](c2ccncc2)[C@H]2CN(C(=O)OCc3ccccc3)CC=C12", "inhibition": "1%"}, {"smiles": "CCN(c1ccccc1)S(=O)(=O)c1ccc(Cl)c(NC(=O)CSc2n[nH]c(N)n2)c1", "inhibition": "0.7%"}, {"smiles": "CC(C)(C)NC(=O)CN(C(=O)C(=O)Nc1ccc2c(c1)OCCO2)C1CCCC1", "inhibition": "15.5%"}, {"smiles": "CCC(=O)Nc1ccc(C(=O)NNC(=O)c2ccc(C)cc2)cc1", "inhibition": "9.3%"}, {"smiles": "O=C(NC1CCCc2ccccc21)c1cn2ccccc2n1", "note": "(configuration not stated)", "inhibition": "13.2%"}, {"smiles": "CCCN1C(=O)/C(=C/c2c(N3CCNC(=O)C3CC(=O)OCC)nc3c(C)cccn3c2=O)SC1=S", "note": "(configuration not stated)", "inhibition": "33%"}, {"smiles": "COc1cc(/C=N/O)cc(Cl)c1OC", "inhibition": "1.8%"}, {"smiles": "O=Cc1[nH]c2ccccc2c1N(C(=O)CCl)c1ccc([N+](=O)[O-])cc1", "inhibition": "80.7% (active)"}, {"smiles": "CC(=O)N1CC=C2C(C#N)=C(N)C(C#N)(C#N)[C@H](c3ccoc3)[C@H]2C1", "inhibition": "2.7%"}, {"smiles": "Oc1ccccc1C1=NN(c2ccccc2)C(c2ccc(F)cc2)C1", "note": "(configuration not stated)", "inhibition": "1.5%"}, {"smiles": "O=C(Nc1cccc(-c2cn3ccccc3n2)c1)c1cc2ccccc2oc1=O", "inhibition": "-3.4%"}, {"smiles": "COc1cccc(NC(=O)NNC(=O)CCc2ccc(O)c(O)c2)c1", "inhibition": "11.4%"}, {"smiles": "Cc1cc(N2C(=O)C(O)=C(C(=O)c3ccc(C)o3)C2c2ccc([N+](=O)[O-])cc2)no1", "note": "(configuration not stated)", "inhibition": "4.2%"}]}]}
